# Source: PubChem
# LDHA inh = blocks human lactate dehydrogenase A; P00338; purified LDHA, NADH/diaphorase-resazurin fluorescence; hits give low values; activity change, % (values are at about 110 or 230 µM); 480,000 tested, 0.15% active; AID 1347041; in the data active = activity change below about -30%; inconclusive = mostly about -25% to -30%
#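 Enzyme activity of human lactate dehydrogenase 5 (2 nM; 0.06 mM NADH, 0.2 mM pyruvate, 5 min, RT) is measured via a resazurin/diaphorase fluorescence readout of residual NADH.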
# DT40 TDP1 CPT = growth inhibition of DT40 Tdp1-/-;hTDP1 cells with camptothecin (screen for TDP1 inhibitors). chicken DT40 Tdp1-/-;hTDP1 cells + 20 nM CPT, ATP luminescence, 48 h. Potency, µM (series often up to 46.2 µM), actives largely listed as inhibitors. 420,000 tested, 12% active; note: nearly all actives have a fitted effect of over 55% in size
#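 Chicken DT40 Tdp1-/- cells stably complemented with human TDP1 were seeded at 400 cells/well in medium containing 20 nM camptothecin, exposed to pin-transferred compounds, and grown at 37 °C for at least 48 hr. Viability was read as ATP luminescence.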
# RORgamma inh = blocks mouse ROR gamma transcriptional activity. P51450. AID 2551. Potency, µM (titrated, usually from 53.6 µM), hits mostly inhibitors. Drosophila S2 Gal4-RORgamma UAS-luciferase reporter, 20 h. 310,000 tested, 5.4% active; note: nearly all actives have a fitted effect of over 60% in size
# Target sequence (P51450 whole entry, looked up, the tested form may be a part): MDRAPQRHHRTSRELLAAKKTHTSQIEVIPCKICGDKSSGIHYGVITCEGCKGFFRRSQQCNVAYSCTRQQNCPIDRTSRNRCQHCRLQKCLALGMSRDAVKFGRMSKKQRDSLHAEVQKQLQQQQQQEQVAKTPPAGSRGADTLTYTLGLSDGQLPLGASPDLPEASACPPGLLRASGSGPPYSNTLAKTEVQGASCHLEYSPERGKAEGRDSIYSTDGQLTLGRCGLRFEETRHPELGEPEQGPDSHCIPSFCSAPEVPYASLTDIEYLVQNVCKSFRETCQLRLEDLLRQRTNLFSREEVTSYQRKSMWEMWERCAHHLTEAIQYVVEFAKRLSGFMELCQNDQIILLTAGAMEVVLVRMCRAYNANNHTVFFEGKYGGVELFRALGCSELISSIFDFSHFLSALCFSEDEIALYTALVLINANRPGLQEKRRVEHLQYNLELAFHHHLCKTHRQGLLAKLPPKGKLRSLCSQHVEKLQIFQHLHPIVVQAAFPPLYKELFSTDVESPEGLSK
#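 Luciferase reporter read in Schneider cells carrying Gal4-RORγ (mouse) and UAS-Photinus luciferase; cells given compound 1 h before 700 uM copper sulfate induction, then incubated 20 h at ambient temperature.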
# IL1B secr inh = inflammasome signaling inhibition, IL-1 beta readout. THP-1 LPS/ATP IL-1B secretion, AlphaLISA, 16 h; hits give low values. activity change, % at 57.5 µM. 360,000 tested, 4.7% active. AID 743279; in the data active = activity change below about -50%; inconclusive = mostly about -30% to -49%
#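 Secreted IL-1B measured by AlphaLISA bead assay after 16 h compound exposure of THP-1 cells; compounds (final up to 57.5 uM) added 1 h before LPS (250 ng/mL) and ATP (1.25 mM) stimulation; lower signal means less secretion.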
# VP16 counter = Gal4-VP16 reporter inhibition counter-screen; Drosophila S2 Gal4-VP16 UAS-luciferase, luminescence, 20 h; 310,000 tested, 3.5% active; Potency, µM (highest dose often 53.6 µM), usual class: inhibitors;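 note: Gal4-VP16 expression switched on by copper sulfate through the metallothionein promoter; nearly all actives have a fitted effect of over 50% in size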
# DT40 TDP1 no CPT = qHTS for Inhibitors of human tyrosyl-DNA phosphodiesterase 1 (TDP1): qHTS in cells in absence of CPT. DT40 Tdp1-/- hTDP1 cells, no CPT, ATP luminescence, 48 h. Potency, µM (doses to about 46.2 µM), usual class: inhibitors. 420,000 tested, 15% active. AID 686978, 2013; note: nearly all actives have a fitted effect of over 55% in size
#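 Growth of hTDP1-complemented DT40 Tdp1-knockout cells is measured by ATP luminescence after at least 48 hr compound exposure at 37 °C, with DMSO substituting for the 20 nM CPT used in the parallel screen.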
# A number is an active result; n = inactive; u = inconclusive; x = not tested or not shown; [ ] = remark or other dose. In the library only some 18% were active in any assay of this set; here they are far more common. Unless noted, calls come from the whole dose curve; as a rule, active = well fitted curve in the direction sought with a large enough effect; inconclusive = small, poorly fitted or top-dose-only effect, or another doubt; inactive = no such curve, though single readings can be large; an effect the other way counts as inactive or inconclusive.
SMILES,LDHA inh,DT40 TDP1 CPT,RORgamma inh,IL1B secr inh,VP16 counter,DT40 TDP1 no CPT
CCOc1ccc(NC(=O)c2cc(=O)c3c(C)cc(C)cc3o2)cc1,n,x,x,x,x,x
CCOC(=O)c1cccc(NC(=O)CSc2nc3cc4ccccc4cc3[nH]2)c1,n,u,x,x,x,23.1µM
CN(Cc1ccccc1Cl)C(=O)c1cc2ccccc2o1,n,u,n,n,n,u
CC1=C(c2ccc(F)cc2)S(=O)(=O)NC1=NCc1ccccc1F,n,u,x,x,x,u
CCc1nn2c(C)c(C(=O)Nc3ccc(F)cc3)nnc2c1-c1ccc(OC)cc1,n,x,x,x,x,x
CC(=O)N(C)c1ccc(C=C2C=Cc3ccccc32)cc1,n,9.2µM,x,-78,x,9.2µM
O=S(=O)(c1ccccc1)N1CCC2(CCCN(c3ccccn3)C2)CC1,x,u,n,x,n,21µM
Cc1ccc(Nc2c(-c3ccccc3O)nc3ncccn23)cc1,n,u,n,n,n,n
O=C(CC12CC3CC(CC(C3)C1)C2)NC(=S)NCc1ccco1,n,u,3.5µM,n,u,u
CCOC(=O)c1sc(Nc2ccc(C)cc2)nc1C,n,x,x,x,x,x
COc1ccc(CNc2ncnc3ccc(-c4cccc(NS(C)(=O)=O)c4)cc23)c(OC)c1,x,18µM,u,x,n,15µM
COc1ccc(F)cc1C(=O)/C=C/c1ccc(C(=O)O)cc1,n,x,x,x,x,x
Cc1cc(C)c(OCCOCCN(C)C)c(Br)c1,n,n,n,n,n,u
COc1ncc2nc(-c3ccc(F)cc3)c(=O)n(Cc3ccc(F)cc3)c2n1,x,n,n,x,n,n
COc1ccc(C(=O)/C=C/c2ccc(F)c(F)c2)cc1CC(=O)O,n,x,x,x,x,x
Cc1cccc(C(=O)NC(=S)N2CCc3ccccc3C2)c1,n,n,1.41µM,n,3.55µM,n
COc1cccc(NC(=O)Cc2c(O)c3ccccc3[nH]c2=O)c1,n,n,n,n,n,n
Cc1cc(=O)n(CC(=O)Nc2ccc(F)cc2)c(N2CCc3ccccc3C2)n1,n,x,x,x,x,x
O=C(Nc1ccccc1N1CCOCC1)c1cc(-c2ccncc2)nc2ccccc12,n,12µM,n,n,n[10 µM],12µM
Cc1ccc(C)c(N2CCN(C(=O)Nc3cn(CC(C)C)c(=O)c4ccccc34)CC2)c1,n,13µM,x,x,x,16.4µM
CN(Cc1ccco1)C(=O)c1ccc2ncsc2c1,n,x,x,x,x,x
Cc1ccc(S(=O)(=O)c2nc(-c3ccc(Cl)cc3)oc2N2CCCCCC2)cc1,n,u,x,x,x,u
Oc1cccc2ccc(Nc3ccccn3)nc12,n,1.6µM,n,-110,n,3.7µM
Nc1sc(-c2ccccc2)cc1C(=O)NCCc1ccc(Cl)cc1,n,23µM,x,n,x,16µM
CCCOC(=O)C1=C(C)N(C)C(=O)NC1c1cc2c(cc1[N+](=O)[O-])OCO2 (stereo unspecified),n,u,n,n,n,u
SMILES,LDHA inh,DT40 TDP1 CPT,RORgamma inh,IL1B secr inh,VP16 counter,DT40 TDP1 no CPT
CC(C)(C)C(=O)NC(=S)NNC(=O)c1ccc(-c2ccccc2)cc1,n,3.26µM,u,n,15.8µM,2.06µM
Cc1cc(C)c2nc(NNC(=O)c3ccc(S(=O)(=O)N4CC(C)CC(C)C4)cc3)sc2c1 (stereo unspecified),n,5.8µM,2µM,n,7.9µM,5.8µM
Cc1nccn1CC(=O)N/N=C/c1ccccc1O,n,u,3.98µM,n,u,20.6µM
CC1CCCN(S(=O)(=O)c2ccc(C(=O)Nc3nnc(-c4ccccc4Cl)o3)cc2)C1 (stereo unspecified),n,2.9µM,0.1µM,n,0.16µM,6.5µM
CCCCCCCCCC(=O)NNC(=O)c1c(O)c2ccccc2n(CCC)c1=O,n,u,n,n,n,u
Cc1cccc(NC(=O)c2oc(=O)c3ccccc3c2-c2ccccc2)c1C,n,10µM,n,n,n,12µM
COc1ccccc1NS(=O)(=O)c1ccc2oc(SCCOc3ccc(F)cc3)nc2c1,n,x,x,x,x,x
